target: ALK tyrosine kinase receptor (Homo sapiens) (UniProt Q9UM73); conditions: at 0.1 µM
Sequence (Q9UM73 19-1620 limits assumed): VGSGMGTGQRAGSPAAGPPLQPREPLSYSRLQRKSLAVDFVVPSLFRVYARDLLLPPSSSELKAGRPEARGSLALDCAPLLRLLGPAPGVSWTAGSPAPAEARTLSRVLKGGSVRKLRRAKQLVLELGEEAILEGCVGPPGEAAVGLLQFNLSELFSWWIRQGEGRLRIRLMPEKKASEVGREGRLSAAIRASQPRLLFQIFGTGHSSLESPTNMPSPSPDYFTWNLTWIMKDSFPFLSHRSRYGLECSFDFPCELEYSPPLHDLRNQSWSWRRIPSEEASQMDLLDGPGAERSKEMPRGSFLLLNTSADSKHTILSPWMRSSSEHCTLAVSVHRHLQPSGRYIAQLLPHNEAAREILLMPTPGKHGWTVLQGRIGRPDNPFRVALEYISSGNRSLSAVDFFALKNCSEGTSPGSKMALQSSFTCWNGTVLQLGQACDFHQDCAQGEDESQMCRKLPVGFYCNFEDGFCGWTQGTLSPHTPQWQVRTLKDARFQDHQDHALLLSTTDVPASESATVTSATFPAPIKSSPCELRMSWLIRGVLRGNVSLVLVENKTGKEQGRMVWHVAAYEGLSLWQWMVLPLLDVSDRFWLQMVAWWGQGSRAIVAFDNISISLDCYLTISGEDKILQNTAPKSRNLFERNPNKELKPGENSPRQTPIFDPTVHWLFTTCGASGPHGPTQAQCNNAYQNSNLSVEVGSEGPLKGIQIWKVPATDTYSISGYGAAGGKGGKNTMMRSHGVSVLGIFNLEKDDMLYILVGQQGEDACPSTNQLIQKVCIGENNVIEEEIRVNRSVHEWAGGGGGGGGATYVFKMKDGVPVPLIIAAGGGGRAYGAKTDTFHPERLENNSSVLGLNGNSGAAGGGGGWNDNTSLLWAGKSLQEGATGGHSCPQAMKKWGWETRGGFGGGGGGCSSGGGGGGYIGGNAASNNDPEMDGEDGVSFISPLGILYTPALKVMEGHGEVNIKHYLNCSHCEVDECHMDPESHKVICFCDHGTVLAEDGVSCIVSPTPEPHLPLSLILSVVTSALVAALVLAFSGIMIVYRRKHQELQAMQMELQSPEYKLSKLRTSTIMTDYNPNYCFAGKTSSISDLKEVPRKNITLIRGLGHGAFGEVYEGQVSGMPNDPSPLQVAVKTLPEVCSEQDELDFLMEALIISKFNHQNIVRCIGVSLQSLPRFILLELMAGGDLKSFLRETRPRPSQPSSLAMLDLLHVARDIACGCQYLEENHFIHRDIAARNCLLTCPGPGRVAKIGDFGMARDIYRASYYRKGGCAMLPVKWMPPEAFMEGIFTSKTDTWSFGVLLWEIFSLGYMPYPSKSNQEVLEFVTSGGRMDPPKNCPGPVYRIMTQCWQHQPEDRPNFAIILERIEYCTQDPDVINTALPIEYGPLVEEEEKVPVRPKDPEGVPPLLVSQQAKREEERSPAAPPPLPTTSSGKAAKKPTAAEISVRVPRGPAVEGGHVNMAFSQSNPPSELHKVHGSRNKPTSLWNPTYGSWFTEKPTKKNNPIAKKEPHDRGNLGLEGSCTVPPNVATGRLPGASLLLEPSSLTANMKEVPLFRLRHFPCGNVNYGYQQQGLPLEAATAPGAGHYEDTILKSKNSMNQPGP

Compound | inhibition [%]
Nc1ccc(C#Cc2cncnc2Nc2ccc(OCc3cccc(F)c3)c(Cl)c2)cc1 | 3.7
O=S(=O)(CCOCc1ccc(-c2ccc3ncnc(Nc4ccc(OCc5cccc(F)c5)c(Cl)c4)c3c2)o1)c1ccccc1 | 0.65
Nc1nccc(C#Cc2cncnc2Nc2ccc(OCc3cccc(F)c3)c(Cl)c2)n1 | 3.59
ON=C1CCc2cc(-c3nc(C4CCNCC4)[nH]c3-c3ccncc3)ccc21 | 2.45
Cc1cc(O)cc(C)c1/C=C/c1cncc(C(=O)N(C)C)c1 | 1.7
CCn1c(-c2nonc2N)nc2c(C#CC(C)(C)O)nc(OCCNC)cc21 | 2.7
Cc1cc(-c2ccccn2)cc(C)c1/C=C/c1cncc(-c2nn[nH]n2)c1 | 3.44
NS(=O)(=O)c1ccc(-c2cc3ccncc3cc2OCc2ccccc2)cc1 | 4.77
CS(=O)(=O)Nc1cccc(-c2ccc3c(NC(=O)C4CC4)n[nH]c3c2)c1 | 0.61
O=C(Nc1ccc(Oc2ccc3[nH]c(NC(=O)c4ccco4)nc3c2)cc1)Nc1cc(C(F)(F)F)ccc1F | -1.81
COc1ccc2ncnc(Nc3ccc(OCc4ccccc4)cc3)c2c1 | 0.66
COC(=O)c1cncc(/C=C/c2c(C)cc(O)cc2C)c1 | 2.92
Cc1ccc(C(=O)NC2CC2)cc1-c1ccc2[nH]ncc2c1 | -1.6
COc1cc2ncnc(Nc3ccc4c(cnn4Cc4ccccc4)c3)c2cc1OC | 1.67
Cc1ccc2c(c1)/C(=N/Nc1ccc(S(N)(=O)=O)cc1)C(=O)N2 | 0.89
CN(C)CCCn1c(-c2nonc2N)nc2cnccc21 | 2.82
CCCN1CCCC(c2ccc(Nc3nc(Nc4cc(F)ccc4C(N)=O)c4cc[nH]c4n3)c(OC)c2)C1 (stereo not drawn) | 98.2

Compound | inhibition [%]
Cc1ccc(NC(=O)CC2CC2)cc1-c1ccc(C(=O)NCC2CC2)cc1 | 1.68
Cc1ccc(Nc2ccnc(Nc3cccc(C(N)=O)c3)n2)cc1O | -0.94
CN(c1ccc(NC(=O)Nc2ccc(OC(F)(F)F)cc2)cc1)c1ccnc(Nc2cccc(S(N)(=O)=O)c2)n1 | 1.46
CS(=O)(=O)CCNCc1nc(-c2ccc3ncnc(Nc4ccc(OCc5cccc(C(F)(F)F)c5)cc4)c3c2)cs1 | 2.68
Cc1nc(-c2ccccc2)n2nc(NCCCN3CCOCC3)ncc12 | 2.79
CN(C)C(=O)O[C@H]1CN[C@H](C#Cc2cc3ncnc(Nc4ccc(OCc5cccc(F)c5)c(Cl)c4)c3s2)C1 | 2.82
NC(=O)c1sc(-n2cnc3ccccc32)cc1OCc1ccccc1Br | 4.26
COc1cc(/C=N/Nc2ncnc3c2cnn3C(C)C)ccc1O | 0.72
Cc1ccc2c(-c3ccnc(Nc4cccc(C(F)(F)F)c4)n3)c(-c3ccccc3)nn2n1 | 3.25
CC(C)c1ccc2c(c1)NC(=O)/C2=N/Nc1ccc(S(N)(=O)=O)cc1 | -0.35
NS(=O)(=O)c1ccc(NC=C2C(=O)Nc3ccc4ncsc4c32)cc1 | 7.33
CN(C)c1cc2c(Nc3ccc4c(cnn4Cc4ccccc4)c3)ncnc2cn1 | 2.86
Oc1cccc(-c2nc(-c3ccccc3)[nH]c2-c2ccncc2)c1 | 3.1
CCn1c(-c2nonc2N)nc2ccc(F)cc21 | 5.2
CN1CCN(C(=O)c2ccc(NC(=O)Nc3ccc(N(C)c4ccnc(Nc5ccc(CS(C)(=O)=O)cc5)n4)cc3)cc2)CC1 | 1.71
Nc1nccc(-c2c(-c3ccc(F)cc3)nn3cc(C(F)(F)F)ccc23)n1 | 3.84

— ChEMBL document CHEMBL1961873, “Compounds: GSK PKIS; Assays: Nanosyn kinase panel” (2012)
